The assay concerns thyroid hormone receptor (endogenous TRα and TRβ). The arrangement: species or system GH3-TRE-Luc (rat pituitary); GH3-TRE-Luc luciferase reporter, antagonist mode against 1 nM T3, loss of signal, qHTS. The conditions noted are these: read-out: Average AC50 (uM) GH3-TRE-Antag, antagonist mode, 1 nM T3, no GH3 cytotoxicity hit.
For orientation: AC50 means the concentration giving half of the maximal activity seen. As for `CC(C)(C)NCC(O)COc1ccc(NC(=O)NC2CCCCC2)cc1` (centres unmarked) [Talinolol], the AC50 came out at 26.4 µM.

As to `O=c1[nH]c2ccc([S+]([O-])CCN3CCC(Cc4ccc(F)cc4)CC3)cc2o1` (centres unmarked) [Besonprodil], the AC50 stood at 75.9 µM.

For `CC(Cc1ccc(C(C)(C)C)cc1)CN1C[C@@H](C)O[C@@H](C)C1` (stereo partly drawn) [(2R,6S)-Fenpropimorph], the AC50 came out at 47.3 µM.

On to `c1csc(SSc2cccs2)c1` [2-Thienyl disulfide], for which the AC50 was 57.5 µM.

On to `CC(O)(CS(=O)(=O)c1ccc(F)cc1)C(=O)Nc1ccc(C#N)c(C(F)(F)F)c1` (centres unmarked) [Bicalutamide], for which the AC50 is 35.3 µM.

The record behind these values is article PMC6792352, “Limited Chemical Structural Diversity Found to Modulate Thyroid Hormone Receptor in the Tox21 Chemical Library” (Environmental Health Perspectives, 2019).
